Screens deposited in PubChem by National Center for Advancing Translational Sciences (NCATS).
SMN2 splice up – SMN2 splice variant enhancement; Potency, µM (top dose mostly 46.1 µM), hits mostly activators; hit rate 2.8% among 210,000; AID 1458; HEK293 SMN2-luciferase splicing reporter, luminescence, 30-36 h; note: nearly all actives have a fitted effect of over 55% in size
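qHTS luciferase splicing reporter: luminescence rises when SMN2 exon 7 is included in transfected HEK293 cells. Compound exposure lasted 30-36 h at 37C, with 4.5 mM final sodium butyrate as control, followed by a ONE-Glo read.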
FLuc counter – firefly luciferase modulation, counter-screen for miR-21 project | purified FLuc, Km substrates, luminescence inhibition | hit rate 6.9% among 360,000 | Potency, µM (series often up to 57.5 µM), usual class: inhibitors | AID 588342; note: nearly all actives have a fitted effect of over 55% in size
Target sequence (P08659 whole entry, looked up): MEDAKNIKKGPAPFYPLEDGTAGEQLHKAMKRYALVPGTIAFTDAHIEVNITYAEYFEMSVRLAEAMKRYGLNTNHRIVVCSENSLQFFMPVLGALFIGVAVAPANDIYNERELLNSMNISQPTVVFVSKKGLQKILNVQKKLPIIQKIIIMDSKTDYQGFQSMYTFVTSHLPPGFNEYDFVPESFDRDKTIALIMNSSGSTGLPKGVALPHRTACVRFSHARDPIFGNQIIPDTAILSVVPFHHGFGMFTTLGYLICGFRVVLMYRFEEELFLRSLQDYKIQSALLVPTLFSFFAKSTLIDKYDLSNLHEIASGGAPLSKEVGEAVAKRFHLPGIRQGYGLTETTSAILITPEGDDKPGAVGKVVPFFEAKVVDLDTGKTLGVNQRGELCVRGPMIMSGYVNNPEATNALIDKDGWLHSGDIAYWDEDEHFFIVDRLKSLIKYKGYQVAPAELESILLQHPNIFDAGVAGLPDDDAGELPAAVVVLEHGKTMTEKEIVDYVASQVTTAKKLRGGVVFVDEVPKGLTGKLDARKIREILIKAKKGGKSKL
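Purified P. pyralis luciferase (10nM final) with 10uM D-luciferin and 10uM ATP (Km levels) in 50mM Tris acetate pH 7.5, 10mM Mg acetate, 0.01% Tween-20, 0.05% BSA; qHTS 6-point titration, ~60 µM downward; luminescence read.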
Rab9 promoter act – Rab9 promoter activation. Potency, µM (series often up to 9.22 µM), most hits filed as activators. AID 485297. Huh7 Rab9 promoter-luciferase reporter, luminescence, 24 h. hit rate 2.8% among 320,000; note: nearly all actives have a fitted effect of over 60% in size
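Measured in stably transfected Huh7 cells bearing a Rab9 promoter–luciferase construct: 24 h compound treatment at 37 °C, followed by luminescence detection.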
NPC1 prom act – NPC1 promoter activation | hit rate 2.4% among 320,000 | AID 485313 | Huh7 NPC1 promoter luciferase reporter, 24 h | Potency, µM (series often up to 9.22 µM), hits mostly activators; note: nearly all actives have a fitted effect of over 60% in size
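Readout is luciferase luminescence, reflecting NPC1 promoter activation in stably transfected Huh7 cells after 24 h compound exposure at 37 °C in reduced-serum medium with 10% FBS.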
KinaseGlo FLuc – Kinase-Glo luciferase inhibition (counter-screen); Potency, µM (highest dose often 38.3 µM), hits mostly inhibitors; Kinase-Glo luciferase, ATP luminescence, 8 min; Q27757; hit rate 0.28% among 200,000; note: nearly all actives have a fitted effect of over 60% in size
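Luminescence was the read-out, taken after 8-minute incubation at ambient temperature. Luciferase turned over luciferin with 10 uM ATP in imidazole pH 7.2 buffer containing KCl, MgCl2, Tween 20 and BSA.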
ELG1 genotox – genotoxicity induction in ELG1-luciferase HEK293T cells | hit rate 1.3% among 330,000 | HEK293T ELG1-luciferase reporter, luminescence, 16 h | Potency, µM (highest dose often 46 µM), actives largely listed as activators; note: nearly all actives have a fitted effect of over 60% in size
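16 hr compound incubation (37 °C, 5% CO2) of HEK293T cells carrying luciferase-tagged ELG1; luciferase then measured by ONE-Glo luminescence after 30 min at RT.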
A number is an active result; n = inactive; u = inconclusive; x = no result shown; [ ] = remark or other dose. Compounds with a hit are over-represented: about 7.5% of the library has one in this group of screens. Calls come from the whole dose curve; as a rule, active = well fitted curve in the direction sought with a large enough effect; inconclusive = small, poorly fitted or top-dose-only effect, or another doubt; inactive = no such curve, though single readings can be large; an effect the other way counts as inactive or inconclusive.

SMILES | SMN2 splice up | FLuc counter | Rab9 promoter act | NPC1 prom act | KinaseGlo FLuc | ELG1 genotox
CSCCC(NC(=O)c1ccco1)C(=O)N1CCN(c2ccccc2O)CC1 (centres undefined) | x | n | n | n | x | n
O=C(/C=C/c1ccc(Cl)cc1Cl)Nc1cccc(S(=O)(=O)NC2=NCCC2)c1 | 5.6µM | 0.12µM | 0.35µM | 1µM | n | u
COc1cc(/C=C2\SC(=S)N(NC(=O)c3ccccc3OC)C2=O)ccc1O | x | 4.3µM | n | n | x | n
COc1cccc(/C=C/C(=O)c2ccc3c(c2)OCO3)c1OC | x | 0.953µM | n | n | x | u
CCOC(=O)C1CCCN(C(=O)c2cc(Nc3ccc(OC)c(OC)c3)nc3ccccc23)C1 (centres undefined) | n | 10.7µM | n | n | n | n
CC1CCCCN1c1csc2ccc(F)cc2c1=O (centres undefined) | x | 7.6µM | x | x | x | x
CC1=NN(c2nc(-c3ccc(C)cc3)cs2)C(=O)C1N=Nc1cccc(O)c1 (centres undefined) | n | u | n | n | n | n
COc1cc(/C=C2/SC(=S)N(Cc3ccccc3)C2=O)ccc1O | x | 27µM | n | n | x | u
COC(=O)c1sc(NC(=S)NC(=O)c2cccc(C)c2)nc1C | n | u | u | n | n | u
O=[N+]([O-])c1cc([N+](=O)[O-])c(Oc2cc(Cl)ccc2Cl)cc1NC1CCCCCCC1 | x | n | n | n | x | n
COc1cccc(/C=N/NC(=O)c2cc3c(OC)cccc3[nH]2)c1OC | n | 21µM | n | n | n | n
CCCCc1ccc(NC(=O)CC(C)(C)C)cc1 | x | 15µM | u | u | n | n
CC1CCc2sc(C(=O)NC(C)C3CCCO3)cc2C1 (centres undefined) | x | 10.7µM | u | u | x | u
C=CCn1c(=O)c2c(nc(-c3ccccc3)n2C)n(C)c1=O | n | x | x | x | x | x
Cc1nc2nc(-c3ccco3)nn2c(C)c1Cl | 35µM | n | n | n | n | n
Cc1cc(S(=O)(=O)N2CCCOC2CNC(=O)C(=O)NCc2cccs2)ccc1F (centres undefined) | x | n | n | n | x | n
COC(=O)c1cccc(NC(=O)NC23CC4CC(CC(C4)C2)C3)c1 | n | 9.5µM | n | n | n | u
CN(C)C1=NCCN1CC1CCCCC1 | x | n | n | n | x | n
COC(=O)[C@]1(C)N[C@H](CN(C)C(=O)Nc2ccc(C)cc2)[C@@H]2C(=O)N(C)C(=O)[C@@H]21 | x | x | x | x | x | n
CCc1ccc(NC(=O)c2noc3c2CCc2ccccc2-3)cc1 | n | 11µM | u | n | n | u
CN(CC(=O)Nc1ccccc1Br)C(=O)c1ccccc1-c1nc2ccccc2s1 | x | n | n | n | x | n
CCn1c(SCC(=O)c2cc(C)n(CC3CCCO3)c2C)nc2ccccc21 (centres undefined) | n | 27µM | u | n | n | n
CCc1ccc(NC(=O)N2CCC(N3CCN(Cc4ccc(C)cc4)C(=O)C3=O)CC2)cc1 | x | n | x | x | x | x
COc1ccc(OC(=O)NCCc2ccccc2)cc1 | x | 15.1µM | 3.55µM | 3.98µM | x | u
O=C(O)C1(C(=O)O)CCN(S(=O)(=O)c2ccccc2)CC1 | n[9.22 µM] | x | x | x | n[7.66 µM] | x
SMILES | SMN2 splice up | FLuc counter | Rab9 promoter act | NPC1 prom act | KinaseGlo FLuc | ELG1 genotox
CC1CCCC(C)N1CCCNC(=O)c1ccc2nc(N3CCOCC3)sc2c1 (centres undefined) | x | n | n | n | x | n
COc1ccc(OC)c(NC(=O)CC2C(=O)NCCN2C(=O)C(F)(F)F)c1 (centres undefined) | x | n | x | x | x | x
O=C(/C=C/c1ccccc1O)c1ccco1 | x | 16.9µM | n | n | x | u
CCn1c(SCC(=O)Nc2cc(C(C)(C)C)nn2-c2ccccc2)nnc1-c1cccs1 | n | n | n | n | n | n
CCOC(=O)c1nnc(-c2ccc(C)cc2)nc1N1CCSCC1 | n | 13µM | n | n | n | n
CC(C)c1ccc2oc(-c3ccc(NC(=O)c4cccc(Br)c4)cc3)nc2c1 | n | n | x | x | x | x
O=c1c(C(c2ccccc2)c2c(O)sc3ccccc3c2=O)c(O)sc2ccccc12 | n | 12µM | n | n | n | n
COc1ccc(CCNC(=O)Cn2cc(C(=O)c3ccc(Cl)cc3)c(=O)c3ccc(C)nc32)cc1OC | x | n | x | x | x | x
Nc1c(-c2cccs2)cnn1-c1nc(-c2ccc(F)cc2)cs1 | n | 7.57µM | u | u | n | n
CC1=NN(C(N)=S)C(=O)C1N=Nc1ccccc1 (centres undefined) | n | 24µM | n | n | n | u
CCCNC(=O)COCc1cc(-c2ccc3c(c2)OCO3)on1 | x | u | n | n | x | n
O=c1oc2ccc3ccccc3c2cc1-c1nnc(Nc2cccc(F)c2)s1 | n | n | x | x | x | x
